In PubChem BioAssay (EPA / NIEHS) one finds outcome data, which are given here for four molecules.

A short description of assay [1]: UKN4_HCS_LUHMES_cell_viability: Viability Assessment in the University of Konstanz (UKN) Leist Lab Neurite Outgrowth Assay in human LUHMES cells (UKN4) (AID 2284232; active = hit-call score of the fitted dose curve at least 0.9, where 1 is the maximum; inactive = score below 0.9). The method, then: UKN4_HCS_LUHMES is a cell-based, multiplexed-readout assay screening for neurite outgrowth and cell viability that uses LUHMES, a human central nervous system cell line, with measurements taken at […] after chemical dosing in a microplate: 96-well plate. UKN4, also referred to as NeuriTox, is an assay that uses LUHMES neuronal precursors as a model of dopaminergic neuronal differentiation. Following a 2-day differentiation period, cells are exposed to chemicals for 24 hr and neurite area is evaluated as a marker of neurite outgrowth using high-content imaging of cells stained with calcein AM. Cell viability is assessed using stain Hoechst H-33342.UKN4_HCS_LUHMES_cell_viability is an assay component measured from the UKN4_HCS_LHUMES assay. It is designed to make measurements of enzyme activity, a form of viability reporter, as detected with Fluorescence intensity signals by HCS Fluorescent Imaging.The assay endpoint UKN4_HCS_LUHMES_cell_viability was analyzed with bidirectional fitting relative to DMSO as the negative control and baseline of activity. Using a type of viability reporter, gain or loss-of-signal activity can be used to understand viability effects. To generalize the intended target to other relatable targets, this assay endpoint is annotated to the cell cycle intended target family, where the subfamily is viability. […]

Assay [2] is described as follows: TAMU_HCS_1.5hr_SingleDonor1434_Cytotoxicity: Cytotoxicity Assessment using High-content Screening (HCS) Fluorescent Imaging for the Texas A&M University (TAMU) 1.5-hr Human Induced Pluripotent Stem Cell (iPSC)-derived Cardiotoxicity Assay (AID 2284234). In a few lines:
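Nuclear counts from Hoechst 33342 imaging define cytotoxicity here, with EC10 (10% cell-count loss relative to DMSO) as point of departure. iPSC cardiomyocytes received 0.2-100 uM test chemical in 0.5% DMSO for 1.5 h at 37 C.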

The nature of assay [3]: TAMU_PeakParms_SingleDonor1434_QT: Texas A&M University (TAMU) 1.5-hr Human Induced Pluripotent Stem Cell (iPSC)-derived Cardiomyocytes Calcium (Ca+2) Flux Assay for Cardiotoxicity: QT (decay-rise ratio) (AID 2284235). Put shortly: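 Decay/rise ratio of calcium-flux fluorescence scored after 90 min exposure (37C) of donor 1434 iPSC cardiomyocytes to 0.2–100 uM (0.5% DMSO). Beat-cessation and severe-notch points removed; POD is EC05, a 5% rise over DMSO.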

Results filed as inconclusive are left out. The source made the active and inactive calls. Rule for the calls, unless noted: active = hit-call score of the fitted dose curve at least 0.9, where 1 is the maximum; inconclusive = response in the unintended direction; inactive = score below 0.9.

Consider `Nc1ccn([C@@H]2O[C@H](CO)[C@@H](O)C2O)c(=O)n1` (stereo not given in full), for which the molecule was called inactive in assay [1]. In the case of `O=C(CCCN1CCC(O)(c2ccc(Cl)cc2)CC1)c1ccc(F)cc1`, in assay [1], the call was inactive. Turning to `O=C1NS(=O)(=O)c2ccccc21`, the call in assay [2] and in assay [3] was inactive. `CC(=O)Nc1ccc(O)cc1`: in assay [3], the outcome was inactive.
